# In the supplement of paper PMC8728848:
# This is one part of a sample in which the strongest signals are shown more often than they occur.
# B1: Epa21 (Candida glabrata) (protein)
# chain: MGSSHHHHHHSSGLVPRGSHMASTPNIESHPQGCSPVDTSGIKPGLKMDLYRFPITPPGTGCWSWDWLTVTPDFPRSGYWKWPKIAEVDGVVGPLHLDSGHPTCDPLTSVLPHGFNYLQSITTTNFTMVLHGYFVPKQSGKYTFEFKADDALLLNLGAGNAFSCCDYNNSQYNQGEYLAYAIWSKNNQTATLYLEKGIYYPIRVFYHNRCCGAYMDVVYYFNDSPIPNRDFSGLLFSIPDSDSCDANI
# Experiments:
# Test in all cases: glycan array binding signal (z-score within array); higher = stronger binding
# Conditions in all cases: glycan notation: IUPAC condensed, linker removed
# [1] = molecular target: Fuc(a1-2)Gal(b1-4)Fuc(a1-3)]GlcNAc(b1-2)Man(a1-3)[Fuc(a1-2)Gal(b1-4)[Fuc(a1-3)]GlcNAc(b1-2)Man(a1-6)]Man(b1-4)GlcNAc(b1-4)GlcNAc
# Procedure, shortened: (§1)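 Glycan array binding is given as a within-array Z-score, which can be read as non-binding when negative. The arrays, 3228 of them, came from the Consortium for Functional Glycomics database and were retained only where the protein sequence was available. Z-scores were averaged across arrays of the same protein sequence at different concentrations or buffers and across linkers.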
# [2] = molecular target: Fuc(a1-2)Gal(b1-4)GlcNAc(b1-3)[Fuc(a1-2)Gal(b1-4)GlcNAc(b1-6)]GalNAc
# Procedure, shortened: as §1
# [3] = molecular target: Fuc(a1-2)Gal6S(b1-3)GlcNAc6S
# Procedure, shortened: as §1
# [4] = molecular target: Fuc(a1-2)[Gal(a1-3)]Gal(b1-3)GlcNAc(b1-2)Man(a1-3)[Fuc(a1-2)[Gal(a1-3)]Gal(b1-3)GlcNAc(b1-2)Man(a1-6)]Man(b1-4)GlcNAc(b1-4)GlcNAc
# Procedure, shortened: as §1
# [5] = molecular target: Fuc(a1-2)[Gal(a1-3)]Gal(b1-4)GlcNAc(b1-6)GalNAc
# Procedure, shortened: as §1
# [6] = molecular target: Fuc(a1-2)[GalNAc(a1-3)]Gal(b1-4)GlcNAc(b1-6)GalNAc
# Procedure, shortened: as §1
# [7] = molecular target: Fuc(a1-2)[GalNAc(a1-3)]Gal(b1-4)[Fuc(a1-3)]GlcNAc
# Procedure, shortened: as §1
# [8] = molecular target: Fuc(a1-3)[Gal(b1-4)]GlcNAc(b1-2)Man
# Procedure, shortened: as §1
# [9] = molecular target: Fuc(a1-3)[Gal(b1-4)]GlcNAc(b1-3)Gal(b1-4)[Fuc(a1-3)]GlcNAc
# Procedure, shortened: as §1
# Fuc(b1-3)GlcNAc = molecular target: Fuc(b1-3)GlcNAc
# Procedure, shortened: as §1
# Gal(a1-3)Gal(b1-4)Glc = molecular target: Gal(a1-3)Gal(b1-4)Glc
# Procedure, shortened: as §1
# [10] = molecular target: Gal(a1-3)Gal(b1-4)GlcNAc(b1-3)GalNAc
# Procedure, shortened: as §1
# Gal(a1-3)GalNAc = molecular target: Gal(a1-3)GalNAc
# Procedure, shortened: as §1
# Gal(a1-4)GlcNAc = molecular target: Gal(a1-4)GlcNAc
# Procedure, shortened: as §1
# [11] = molecular target: Gal(b1-3)GlcNAc(b1-3)Gal(b1-4)GlcNAc
# Procedure, shortened: as §1
# [12] = molecular target: Gal(b1-3)GlcNAc(b1-3)Gal(b1-4)[Fuc(a1-3)]GlcNAc(b1-6)[Gal(b1-3)GlcNAc(b1-3)]Gal(b1-4)Glc
# Procedure, shortened: as §1
# [13] = molecular target: Gal(b1-3)GlcNAc(b1-3)GalNAc
# Procedure, shortened: as §1
# [14] = molecular target: Gal(b1-4)GlcNAc(b1-2)Man(a1-3)[Gal(b1-4)GlcNAc(b1-2)Man(a1-6)][GlcNAc(b1-4)]Man(b1-4)GlcNAc(b1-4)[Fuc(a1-6)]GlcNAc
# Procedure, shortened: as §1
# [15] = molecular target: Gal(b1-4)GlcNAc(b1-3)Gal(b1-4)GlcNAc(b1-3)Gal(b1-4)GlcNAc(b1-2)Man(a1-3)[Gal(b1-4)GlcNAc(b1-3)Gal(b1-4)GlcNAc(b1-3)Gal(b1-4)GlcNAc(b1-2)Man(a1-6)]Man(b1-4)GlcNAc(b1-4)GlcNAc
# Procedure, shortened: as §1
# [16] = molecular target: Gal(b1-4)GlcNAc(b1-3)Gal(b1-4)GlcNAc(b1-3)[Gal(b1-4)GlcNAc(b1-3)Gal(b1-4)GlcNAc(b1-6)]GalNAc
# Procedure, shortened: as §1
# [17] = molecular target: Gal(b1-4)GlcNAc(b1-3)Gal(b1-4)GlcNAc(b1-6)[Gal(b1-3)]GalNAc
# Procedure, shortened: as §1
# [18] = molecular target: Gal(b1-4)GlcNAc(b1-3)Gal(b1-4)[Fuc(a1-3)]GlcNAc(b1-3)Gal(b1-4)[Fuc(a1-3)]GlcNAc
# Procedure, shortened: as §1
# [19] = molecular target: Gal(b1-4)GlcNAc(b1-6)GalNAc
# Procedure, shortened: as §1
binder,measurement,setting,value
B1,glycan array binding signal (z-score),[1],2.49
same,glycan array binding signal (z-score),[2],-0.296
same,glycan array binding signal (z-score),[3],4.29
same,glycan array binding signal (z-score),[4],-0.507
same,glycan array binding signal (z-score),[5],-0.214
same,glycan array binding signal (z-score),[6],-0.634
same,glycan array binding signal (z-score),[7],-0.093
same,glycan array binding signal (z-score),[8],-0.558
same,glycan array binding signal (z-score),[9],0.064
same,glycan array binding signal (z-score),Fuc(b1-3)GlcNAc,-1.01
same,glycan array binding signal (z-score),Gal(a1-3)Gal(b1-4)Glc,-0.176
same,glycan array binding signal (z-score),[10],1.03
same,glycan array binding signal (z-score),Gal(a1-3)GalNAc,-0.135
same,glycan array binding signal (z-score),Gal(a1-4)GlcNAc,4.26
same,glycan array binding signal (z-score),[11],-0.56
same,glycan array binding signal (z-score),[12],-0.438
same,glycan array binding signal (z-score),[13],-0.317
same,glycan array binding signal (z-score),[14],-0.687
same,glycan array binding signal (z-score),[15],2.55
same,glycan array binding signal (z-score),[16],1.89
same,glycan array binding signal (z-score),[17],2.73
same,glycan array binding signal (z-score),[18],-0.493
same,glycan array binding signal (z-score),[19],-0.047
